From paper PMC13494018 come the findings set out here.

The labels stand for the following.
B1: design_622_fcc41892-afde-4fb9-b6e8-b664fffd6a75_1878_dldesign_0_cycle1_af2pred (protein)
chain: GRQQELNQALGLTLEAAKKASELNKEVLPLVNEAASLIAKAYLTGDKELLKKAIEKLKKAAELASEEVKVLLKKAAEHAKKAIEL
B2: design_622_fcc41892-afde-4fb9-b6e8-b664fffd6a75_1828_dldesign_0_cycle1_af2pred (protein)
chain: EAAAREAAARRLAAALEAAEAAAAGPLGPRVAVAAAEVALEVLAAHPRLSPEAVRAAHRLLVLGGRAAGILAA
B3: design_623_6e2e8b1f-5d9a-4413-9869-27a184816b12_1233_dldesign_0_cycle1_af2pred (protein)
chain: DAATQAKVKELAEKALNGTPEEAYKATAEAFKISEQAGMEVLAAAAKGKPENAHAALSAYAAGLVAAKKAA
B4: design_622_fcc41892-afde-4fb9-b6e8-b664fffd6a75_1948_dldesign_0_cycle1_af2pred (protein)
chain: SEEALLLANQGVALASQGLIAGDDAKVKEGIKKIEEAKKLASPELAKTFDKLKATVEAMAAGTAAARAAAAAAA
B5: design_622_fcc41892-afde-4fb9-b6e8-b664fffd6a75_1795_dldesign_0_cycle1_af2pred (protein)
chain: ANAQLAKGYLTAGQVYLQSPDAAYQEQAATAAQAAAAYAEADPAMADLAKQAKALEAEAKAKAAAAKAAA
B6: design_623_6e2e8b1f-5d9a-4413-9869-27a184816b12_262_dldesign_0_cycle1_af2pred (protein)
chain: GAAEARAQAEKTFAEAIEVGKEALKEAEKLKEKDKEKAEKYIKKINELLHELFRAMALSMTDPEAGLKAIEEQLKKLKEVLKEIKE
B7: design_622_fcc41892-afde-4fb9-b6e8-b664fffd6a75_1610_dldesign_0_cycle1_af2pred (protein)
chain: DDAAKLASLREFLAQLVEIAKAGNAEQARVMARNARAAARSVAAAVASAAEALALGAEAEAEILAIAQEKAAAA
B8: design_622_fcc41892-afde-4fb9-b6e8-b664fffd6a75_1399_dldesign_0_cycle1_af2pred (protein)
chain: GAALAAAKGVAEQVKRVAEEAEAADPSLAPIMEEYKRRAEELLKKAQENASDEAKVNEYLAELVELLGEVARLRREALAA
B9: design_622_fcc41892-afde-4fb9-b6e8-b664fffd6a75_2349_dldesign_0_cycle1_af2pred (protein)
chain: LTEELARETARGQRYAAELIALDPAAQELLEQVRRLSAAALQALLAGDEELAKKLAEEVKRLAEEIKARAEALK
B10: design_622_fcc41892-afde-4fb9-b6e8-b664fffd6a75_2129_dldesign_0_cycle1_af2pred (protein)
chain: AAAEAAARAALLAEGLALAHQAATFAAMAEYSPGVAPLAERARARLEAVTAAATPEVAAEIRAAYEASLARVRAALA
B11: design_622_fcc41892-afde-4fb9-b6e8-b664fffd6a75_1873_dldesign_0_cycle1_af2pred (protein)
chain: NALVQAGKIAAQAAVSLAKNAIAHADEMSPEGLQGAIDVATALIEYAEKAAKEDPEVAKLVEEAKKLVAEAKAVLAAR
B12: design_623_6e2e8b1f-5d9a-4413-9869-27a184816b12_873_dldesign_0_cycle1_af2pred (protein)
chain: SENVKKAKALAAKSKELLEKAKKGDAETAQKALKEISKLANELAKLATSSPAADQAATNAALAVAVEAAEEASKIAREKKA
B13: design_623_6e2e8b1f-5d9a-4413-9869-27a184816b12_532_dldesign_0_cycle1_af2pred (protein)
chain: AAVAAAIAAGEAAIKTVEALTKQAKTATPEERKAIAEQLRAAAVTLMNAAVASSPAYSPKFGAAAVEALQAAAEAG
B14: design_622_fcc41892-afde-4fb9-b6e8-b664fffd6a75_1677_dldesign_0_cycle1_af2pred (protein)
chain: MEELEELKERSEEVKKRAEEAKKKGEELKKKSPKTAVAGNAVIALAKSAKELAEDPEKVEQAEKVLEIAEAIIKAA
B15: design_622_fcc41892-afde-4fb9-b6e8-b664fffd6a75_2329_dldesign_0_cycle1_af2pred (protein)
chain: AALREEAKKRVDAAVAAADAAAAADPLAGAIAYGELAVETARLAAELARADPAAGAEMRAKLVDISQKAIALALAAG
B16: design_622_fcc41892-afde-4fb9-b6e8-b664fffd6a75_2361_dldesign_0_cycle1_af2pred (protein)
chain: EQEKKAKELLKKVKELAKKAEETIKAGIAAGLPKEEIVGKGGELVVEAAKKAAELARVGTPEQAAEARKIVAAAIKYLLKVAAA
B17: design_623_6e2e8b1f-5d9a-4413-9869-27a184816b12_890_dldesign_0_cycle1_af2pred (protein)
chain: SPAARLMEATYRRLEEALEKLERAEELSPEEVLEAARLAEANARFARLAGRQAAAEEGTAEAAEAAAKAEALAEEAEEKAREARERLE
B18: design_623_6e2e8b1f-5d9a-4413-9869-27a184816b12_287_dldesign_0_cycle1_af2pred (protein)
chain: AAAAKAALAAAKAKADEVAKYAEEVDPELGKEIKAKQADLTKAAQDGLAISPALAKGAANMLAAYAESAKKKAEKLAKEK
B19: design_622_fcc41892-afde-4fb9-b6e8-b664fffd6a75_2272_dldesign_0_cycle1_af2pred (protein)
chain: DEAKKQLEIATKMAEYALKQAEAALKDGRTAGTVVPAQVKTLKLLAESAEATGLEEAKKKAEEFKKKAKELEKAAEKAK
B20: design_623_6e2e8b1f-5d9a-4413-9869-27a184816b12_569_dldesign_0_cycle1_af2pred (protein)
chain: NAAAQATVAAIVKQLRKRAEEEAGNPEIAKALKDGAEAVKEAGKKGIGAAVETLKETYAKVAELRAAQAAA
B21: design_623_6e2e8b1f-5d9a-4413-9869-27a184816b12_824_dldesign_0_cycle1_af2pred (protein)
chain: MEEKIKEAEKLYLEGLKAAGAAHAAIVKGDVAAAKKALEKLKEIAEKLKELGKESEEAKKIAENAEKLYEVTKAAVDAAAAA
B22: design_623_6e2e8b1f-5d9a-4413-9869-27a184816b12_997_dldesign_0_cycle1_af2pred (protein)
chain: EGEKLWKEAKALTDQAKALAAQAQATTDAAQAKQYAIEAAAATTEAMRLASEAARLLGPEKQEEANRLVQEATQALVAATQAAQALA
B23: design_623_6e2e8b1f-5d9a-4413-9869-27a184816b12_258_dldesign_0_cycle1_af2pred (protein)
chain: ASEAAAQTITRGVAELRERFADLSPEALAALAAAQQAALLAAIQGDFEAAAAEVVRGAEAVGAISPHTEEIRALGRATAERILALA
B24: design_622_fcc41892-afde-4fb9-b6e8-b664fffd6a75_2371_dldesign_0_cycle1_af2pred (protein)
chain: SAAAAESNQELAKQLKAIAQANAKAGDAEAVERVARSAAAAAKAVSEHPEAQKALTEAAKEAQKLAQQVKAA
B25: design_622_fcc41892-afde-4fb9-b6e8-b664fffd6a75_2288_dldesign_0_cycle1_af2pred (protein)
chain: SAEEEVLAKVKELRDKVEAAAADPAKAAEGAALAQEALAFLEENLPVIRAGGQELKDAVHALLRAIARHNAVYN
B26: design_623_6e2e8b1f-5d9a-4413-9869-27a184816b12_681_dldesign_0_cycle1_af2pred (protein)
chain: MEEIKEKAKELAETVEAIGEELAKFGLETGNENAITAGVNTAKHVAKYAERLSPEAGKIAEKTKEKVEKLGKKAKAEIAA
B27: design_623_6e2e8b1f-5d9a-4413-9869-27a184816b12_67_dldesign_0_cycle1_af2pred (protein)
chain: SREEELERVEEAIATARDVLAGAELTAAQVSPELAAAALRSAARTAVVLFEGEARRAEDEEARERLRKAAEEARKVAA
B28: design_622_fcc41892-afde-4fb9-b6e8-b664fffd6a75_1801_dldesign_0_cycle1_af2pred (protein)
chain: QALLEAASAIVEAAELAAKEVGPAAANALLTEAGKLLATGEAGLKAAVAEIDKVAKQASPEVAKKLLELRDKAAA
B29: design_622_fcc41892-afde-4fb9-b6e8-b664fffd6a75_1477_dldesign_0_cycle1_af2pred (protein)
chain: GEAVQTAVDALKLLSEERRRAAALVAADPENAEARAILERLEESFRAVARAAANPATAQEVGEAGIAEAERARERLAALA
B30: design_623_6e2e8b1f-5d9a-4413-9869-27a184816b12_1242_dldesign_0_cycle1_af2pred (protein)
chain: AAARRTALGLQRGASVIAYAKEVGVPEAGRRAGLLVVLALAGGAALGAAAAAAAEALAEELAAAGYPGFGTFVRGILRAARAEAA
B31: design_623_6e2e8b1f-5d9a-4413-9869-27a184816b12_1293_dldesign_0_cycle1_af2pred (protein)
chain: DAIRARAAEVKERAERLLEEGKRLPEIEEQVREMAESAKALADDALAAAATDPAQARLALAAAEALVRSLELLVERAKEEA
B32: design_623_6e2e8b1f-5d9a-4413-9869-27a184816b12_1249_dldesign_0_cycle1_af2pred (protein)
chain: AEAAKAAALEVLALAQEYYDQAKKNAAKIAPEKLKKADEAYAKALAALAAGDYGLAAHYAMLAYSYSSTGLQEA
B33: design_623_6e2e8b1f-5d9a-4413-9869-27a184816b12_254_dldesign_0_cycle1_af2pred (protein)
chain: DDLTQAQIALAAAQALIKNAKAVLEDKSASEETLKSAAEAMEVAIQLAKQAEKLAKKADPELAKKAKEVKKEAEKVKKELEKKI
B34: design_623_6e2e8b1f-5d9a-4413-9869-27a184816b12_1303_dldesign_0_cycle1_af2pred (protein)
chain: AAAQADALTARGKELYAEGKKKYKEGKKEEAAKLFFEAANDYMRAASLYSKVDPAQAVAALEQMEKAIEEYKKAKE
B35: design_622_fcc41892-afde-4fb9-b6e8-b664fffd6a75_2191_dldesign_0_cycle1_af2pred (protein)
chain: MKEEVEKLKKEAEKLVKEAKAAAEAGDSGKAVSLASEAFKVARELEKLPESKELGKELKAKAHEVLTLAAK
B36: design_623_6e2e8b1f-5d9a-4413-9869-27a184816b12_221_dldesign_0_cycle1_af2pred (protein)
chain: EEEEKRAAAKEAAALLEAAADDPATRGELVLQAIALLTRYPELAPYASAATRALALAAQEGVAAGAAALREVAAGVKALAE
B37: design_623_6e2e8b1f-5d9a-4413-9869-27a184816b12_1170_dldesign_0_cycle1_af2pred (protein)
chain: MSQAVLNTAKIAIETAGRSSPEEAKKLVEQAVDIASSASDENKKELVKYAKELAKKDPSSKEFYEAAAKKIEATL
B38: design_622_fcc41892-afde-4fb9-b6e8-b664fffd6a75_1349_dldesign_0_cycle1_af2pred (protein)
chain: AEASQALARRFIDATLAQMLAQIAAASAEEARRIAEAGLKAIEVAAQALPAEERAARVAEARERGAAAIAAKE

The assay deals with CD276, Q5ZPR3.
Chain of CD276, Q5ZPR3 (Q5ZPR3 whole entry): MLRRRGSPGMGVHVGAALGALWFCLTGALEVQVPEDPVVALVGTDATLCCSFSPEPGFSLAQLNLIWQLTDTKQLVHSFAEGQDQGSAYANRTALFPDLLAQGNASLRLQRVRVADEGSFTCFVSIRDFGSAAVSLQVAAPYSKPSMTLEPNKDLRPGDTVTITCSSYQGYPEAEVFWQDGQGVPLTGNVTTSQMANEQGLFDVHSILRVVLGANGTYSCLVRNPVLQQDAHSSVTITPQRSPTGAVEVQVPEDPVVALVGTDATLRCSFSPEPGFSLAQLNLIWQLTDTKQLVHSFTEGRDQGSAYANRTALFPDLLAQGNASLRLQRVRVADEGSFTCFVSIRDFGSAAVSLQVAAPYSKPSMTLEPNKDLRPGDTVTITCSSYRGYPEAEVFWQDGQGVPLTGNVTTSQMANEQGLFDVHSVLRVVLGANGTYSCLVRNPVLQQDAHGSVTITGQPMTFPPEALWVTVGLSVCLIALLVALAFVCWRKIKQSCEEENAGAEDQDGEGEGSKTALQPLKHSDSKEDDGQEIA
Take B1: the “binding in a display sort” value is “not found (inactive)”. B2: the “binding in a display sort” value was “not found (inactive)”.

Take B3: the “binding in a display sort” value is “not found (inactive)”.

Regarding B4, the “binding in a display sort” value is “not found (inactive)”. Consider B5, for which the “binding in a display sort” value was “not found (inactive)”. The value for B6 was “not found (inactive)”; that for B7 was “not found (inactive)”; that for B8 was “not found (inactive)”. For B9, the “binding in a display sort” value is “not found (inactive)”. Regarding B10, the “binding in a display sort” value is “not found (inactive)”. The value for B11 was “not found (inactive)”; that for B12 was “not found (inactive)”. As for B13, the “binding in a display sort” value was “not found (inactive)”. As for B14, the “binding in a display sort” value was “not found (inactive)”. With B15, the “binding in a display sort” value is “not found (inactive)”.

As for B16, the “binding in a display sort” value is “not found (inactive)”. For B17, the “binding in a display sort” value is “not found (inactive)”.

On to B18, for which the “binding in a display sort” value was “not found (inactive)”.

Turning to B19, the “binding in a display sort” value is “not found (inactive)”. The value for B20 was “not found (inactive)”.

For the molecule B21, the “binding in a display sort” value was “not found (inactive)”. On to B22, for which the “binding in a display sort” value was “not found (inactive)”.

Take B23: the “binding in a display sort” value is “not found (inactive)”. B24: the “binding in a display sort” value is “not found (inactive)”. With B25, the “binding in a display sort” value is “not found (inactive)”. The value for B26 was “not found (inactive)”; that for B27 was “not found (inactive)”. The value for B28 was “not found (inactive)”; that for B29 was “not found (inactive)”. For B30, the “binding in a display sort” value was “not found (inactive)”. For the molecule B31, the “binding in a display sort” value was “not found (inactive)”. As for B32, the “binding in a display sort” value is “not found (inactive)”. For B33, the “binding in a display sort” value is “not found (inactive)”.

In the case of B34, the “binding in a display sort” value is “not found (inactive)”. For B35, the “binding in a display sort” value was “not found (inactive)”. Consider B36, for which the “binding in a display sort” value is “not found (inactive)”. The value for B37 was “not found (inactive)”.

Consider B38, for which the “binding in a display sort” value is “not found (inactive)”.
